Hits are enriched below; roughly 2.4% of the tested compounds scored in any of these assays.
D2 ag-1: agonists of human D2 dopamine receptor; P14416; HEK293 T-REx D2 cells, calcium flux agonist mode; activation, % at 2 µM; 0.53% of 340,000 active; AID 485358;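 active = activation over 3 SD above normal in the single-dose calcium agonist read, cut at about 30% in these data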; also: 0% is about no effect
Target sequence (P14416 whole entry, looked up): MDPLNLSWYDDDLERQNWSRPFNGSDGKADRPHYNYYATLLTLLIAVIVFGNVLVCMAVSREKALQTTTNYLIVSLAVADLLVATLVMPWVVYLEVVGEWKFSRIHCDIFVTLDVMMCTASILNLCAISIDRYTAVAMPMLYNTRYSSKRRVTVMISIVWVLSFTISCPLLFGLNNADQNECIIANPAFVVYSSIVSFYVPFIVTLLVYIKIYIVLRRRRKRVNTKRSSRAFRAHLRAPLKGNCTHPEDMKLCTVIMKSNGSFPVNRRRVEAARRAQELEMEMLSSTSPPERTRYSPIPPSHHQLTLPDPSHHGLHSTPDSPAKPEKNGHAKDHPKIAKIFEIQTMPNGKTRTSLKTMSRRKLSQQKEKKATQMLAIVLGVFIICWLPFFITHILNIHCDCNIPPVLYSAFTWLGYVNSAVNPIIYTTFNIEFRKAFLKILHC
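Calcium-flux readout, 1 cycle/sec over 180 s following compound pin transfer, in inducible HEK293 Trex D2 cells (force-coupled); dopamine controls included. Positive calcium responses during this window marked compounds as potential agonists.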
D2 PAM-1: positive allosteric modulators of human D2 dopamine receptor | 0.34% of 340,000 active | HEK293 T-REx D2, calcium flux, EC20 dopamine potentiation | AID 485347 | potentiation, % at 10 µM | P14416;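 active = potentiation over 3 SD above the plate norm, cut at about 30% in these data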; also: 0% is about no effect
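Potentiation of an EC20 dopamine calcium response measured kinetically over 180 s, after a preceding 180 s compound-only read flagging agonists. Cells: inducible Hek293 Trex D2 line, 4000/well, cultured overnight at 30 C before dye loading.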
D2 PAM-2: potentiates the human D2 dopamine receptor allosterically | P14416 | DiscoveRx D2 beta-arrestin cells, luminescence, 90 min; 100% = 57 uM dopamine signal | potentiation, % (no concentration beside the values) | 0.23% of 360,000 active | AID 624464; in the data active = potentiation above about 50%
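D2 cells co-treated with compound plus 50 nM dopamine (EC20) for 90 min at 37 deg C to detect potentiation. Beta-arrestin recruitment was read as enzyme-fragment luminescence after 1 h at ambient temperature. Full response was set by 57 uM dopamine.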
D2 ag-2: human D2 receptor agonism in beta-arrestin assay; P14416; DiscoveRx PathHunter D2 beta-arrestin, luminescence, 90 min; 100% = 57 uM dopamine signal; activation, % (test concentration not listed); 0.084% of 360,000 active; AID 624465; in the data active = activation above about 40%
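DiscoveRx PathHunter D2 beta-arrestin cells (2,100/well) attached overnight, then compound-stimulated 90 min at 37 C in HBSS/10 mM HEPES/0.1% Tween-20 buffer; beta-galactosidase complementation read by luminescence after 1 h at ambient temperature. Dopamine 57 uM final (EC100) as control.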
D2 antag: D2 dopamine receptor (human) antagonism; P14416; 2% of 340,000 active; AID 485344; HEK293 TREx D2 cells, calcium flux, dopamine EC80; inhibition, % at 10 µM; in the data active = inhibition above about 30%; inactive = below that, where a call was filed; also: 0% is about no effect
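Antagonism is scored as inhibition of an EC80 dopamine-evoked calcium signal in a force-coupled, tetracycline-inducible HEK293 T-REx D2 line, with compound present 180 s before agonist.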
The depositor's hits bear a star.

For CC(C)NC(=O)c1csc([C@@H]2O[C@H](CO)[C@H](O)[C@H](O)[C@H]2O)n1 the results were D2 PAM-2 -5.5 and D2 ag-2 -4.9.
For CCOC(=O)CNC(=O)Cn1cnc2c(nnn2-c2ccccc2)c1=O the results were D2 ag-1 -0.2, D2 PAM-1 13.9, D2 PAM-2 -3.0, D2 ag-2 0.5 and D2 antag -6.8.
CC(C)(C)c1ccc(Oc2ccc(NC(=O)c3cccs3)cn2)cc1 was read as D2 ag-1 8.9, D2 PAM-1 30.8*, D2 PAM-2 1.3, D2 ag-2 2.1 and D2 antag -0.6.
Screening CC(C)(C)OC(=O)N1CCC(c2c(C(=O)O)cnn2-c2ccccc2Cl)CC1 returned D2 ag-1 -0.9, D2 PAM-1 -2.1, D2 PAM-2 -13.4, D2 ag-2 -1.9 and D2 antag 12.9.
For Cc1cc(C)cc(N2CC(C(=O)OCC(=O)Nc3cc(C)on3)CC2=O)c1 (stereo not given) the results were D2 ag-1 -0.7, D2 PAM-1 40.9*, D2 PAM-2 -4.7, D2 ag-2 -4.2 and D2 antag 14.9.
`COc1cccc(NC(=O)CN(C)C(=O)c2cc(C)on2)c1` gave D2 ag-1 -0.5, D2 PAM-1 16.6, D2 PAM-2 1.6, D2 ag-2 -2.0 and D2 antag -15.7.
Screening Cc1onc(-c2ccccc2)c1C(=O)OCCOc1ccccc1F returned D2 ag-1 1.7, D2 PAM-1 2.5, D2 PAM-2 -3.8, D2 ag-2 0.2 and D2 antag 37.6*.
Screening Cc1ccc(S(=O)(=O)N(C)C)cc1NC(=O)Nc1ccccc1 returned D2 ag-1 -2.7, D2 PAM-1 -23.6, D2 PAM-2 -24.3, D2 ag-2 -1.3 and D2 antag 84.4*.
CC(Sc1nnc(-c2ccccc2F)n1C1CC1)C(=O)NC(N)=O (stereo not given) was read as D2 ag-1 0.4, D2 PAM-1 -3.1, D2 PAM-2 -12.1, D2 ag-2 -3.4 and D2 antag 45.3*.
For CCN(CC)CCOc1c(C)cccc1Cl the results were D2 ag-1 -0.2, D2 PAM-1 -21.2, D2 PAM-2 -2.0, D2 ag-2 1.4 and D2 antag 62.0*.
Screening COc1cc(NC(=O)CCc2c(C)nc3nc(-c4cc(OC)cc(OC)c4)nn3c2C)cc(OC)c1 returned D2 ag-1 -0.2 and D2 PAM-1 -10.0.
O=[N+]([O-])c1ccc2ncnc(N3CCN(Cc4ccc5c(c4)OCO5)CC3)c2c1 was read as D2 ag-1 77.5*, D2 PAM-1 -19.4, D2 PAM-2 -27.3, D2 ag-2 inconclusive and D2 antag 101.2*.
COc1cccc(N2CCN(Cc3ccsc3)CC2)c1 was read as D2 ag-1 17.8, D2 PAM-1 -22.8, D2 PAM-2 -18.4, D2 ag-2 0.2 and D2 antag 48.0*.
COc1ccc(C2=Nn3c(nnc3-c3ccccc3OC)SC2)cc1OC was read as D2 ag-1 0.1, D2 PAM-1 36.9*, D2 PAM-2 3.9, D2 ag-2 1.2 and D2 antag -3.5.
For Cc1cc2ccccc2c(=O)n1CC(=O)NCC(=O)N1CCN(c2ccccc2)CC1 the results were D2 ag-1 1.5, D2 PAM-1 -0.1, D2 PAM-2 -6.7, D2 ag-2 -3.7 and D2 antag 64.0*.
For COc1cc(N)c(Cl)cc1C(=O)OCC(=O)NCc1cccs1 the results were D2 PAM-2 -4.6 and D2 ag-2 -0.9.
Screening CC(=O)NNC(=S)NCCc1ccccc1 returned D2 ag-1 1.1, D2 PAM-1 -2.4, D2 PAM-2 -0.2, D2 ag-2 -7.3 and D2 antag 48.7*.
For CN(C(=O)C1CCC(=O)N(C2CC2)C1)C1CCCCC1 (stereo not given) the results were D2 ag-1 -0.6, D2 PAM-1 3.5, D2 PAM-2 -12.4, D2 ag-2 -5.1 and D2 antag 2.2.
For COC(=O)c1ccc(NC(=O)CN2C(=O)c3cccc4cccc2c34)cc1 the results were D2 PAM-1 2.1.
For COc1ccccc1CNC(=O)c1cc2cc(C)ccc2n1C the results were D2 ag-1 -1.2 and D2 PAM-1 9.9.
Screening CCOc1ccc(NS(=O)(=O)c2ccc(C(=O)N(C)C)s2)cc1 returned D2 PAM-1 1.4.
`CCn1cc(S(=O)(=O)CC(=O)Nc2ccc3c(c2)OCCO3)c2ccccc21` gave D2 ag-1 -0.9, D2 PAM-1 7.3, D2 PAM-2 52.6*, D2 ag-2 11.7 and D2 antag 11.5.
CC(=O)Nc1ccc(Nc2c3c4c(cccc4n(C)c2=O)C(=O)c2ccccc2-3)cc1 was read as D2 ag-1 8.5, D2 PAM-1 13.6, D2 PAM-2 -5.5, D2 ag-2 -3.3 and D2 antag 3.1.
`CCCNC(=O)c1ccc(OC)cc1OC` gave D2 ag-1 0.3, D2 PAM-1 1.6, D2 PAM-2 -4.7, D2 ag-2 -5.4 and D2 antag 4.6.
`CC(C)c1nnc(NC(=O)CCC(=O)Nc2ccc3cn[nH]c3c2)s1` gave D2 ag-1 -0.5, D2 PAM-1 -8.2, D2 PAM-2 -17.1, D2 ag-2 -2.8 and D2 antag 60.6*.
For CSc1ncc(C(=O)Nc2c(C)cccc2C)c(-c2ccccc2)n1 the results were D2 ag-1 -0.8 and D2 PAM-1 -2.0.
`COc1ccc(CNc2nc(=S)[nH]c3cc(OC)c(OC)cc23)cc1` gave D2 ag-1 0.3, D2 PAM-1 -9.9, D2 PAM-2 -10.4, D2 ag-2 1.2 and D2 antag 34.0*.
Screening O=C(N/N=C/c1c(F)cccc1Cl)c1ccc(Cn2cc(Br)cn2)o1 returned D2 ag-1 -3.2, D2 PAM-1 -7.0, D2 PAM-2 -11.0, D2 ag-2 -4.0 and D2 antag -7.2.
Screening O=C(Cn1ncc2c3ccccc3n(Cc3cccc(Cl)c3)c2c1=O)NCc1cccs1 returned D2 ag-1 -0.2 and D2 PAM-1 0.7.
`CC1=C(C(=O)OCc2ccccc2)C(c2cccc(F)c2)NC(=O)N1` (stereo not given) gave D2 ag-1 -1.4, D2 PAM-1 1.1, D2 PAM-2 71.9*, D2 ag-2 43.6* and D2 antag 2.6.
For Cc1cc(C)cc(NC(=O)C2CCN(c3cnccn3)CC2)c1 the results were D2 ag-1 -1.0, D2 PAM-1 -37.9, D2 PAM-2 -5.2, D2 ag-2 -7.6 and D2 antag 33.0*.
For Cc1ccccc1C1N(c2nccs2)C(=O)C2CCCN21 (stereo not given) the results were D2 ag-1 0.3, D2 PAM-1 -1.6, D2 PAM-2 -6.0, D2 ag-2 2.6 and D2 antag -2.7.

High-throughput results from PubChem BioAssay.
